PubChem BioAssay AID1159580 (chemical genetic matrix, 2015)
Where “and” joins values, the source holds several entries; their conditions need not be identical. Equal entries are not always repeated. In all, about 5,500 compounds went through this assay and about 2,000 (36%) were called active. Inconclusive results (about 18%) are left out. Cut-off read from the data, not from the text of the source: active = normalized growth mostly below about 0.91 (no sharp cut-off); inconclusive = no clear call, values can overlap the other calls; inactive = mostly above about 0.92. This is one part of the list.

Experiment: chemical genetic growth profiling, strain panel (AID 1159580);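 note: tested at 20 µM; growth read once vehicle control cultures reached saturation at 30 °C; 1 = growth at the plate median or of vehicle wells; lower values mean less growth of the strain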
Conditions: S. cerevisiae deletion strains, growth OD

Measured: normalized growth

CC1(C)O[C@@H]2CC3C4CCC5=CC(=O)C=C[C@]5(C)[C@@]4(F)[C@@H](O)C[C@]3(C)[C@]2(C(=O)CO)O1 (some centres not stated)
inactive: locus YAL013W, strain DEP1, hits give low values 1.02 | locus YAL021C, strain ccr4, hits give low values 0.99 | locus YAL026C, strain drs2, hits give low values 1 | locus YAL030W, strain snc1, hits give low values 0.996 | locus YBL061C, strain skt5, hits give low values 0.98 | locus YBR009C, strain hhf1, hits give low values 0.992 | locus YBR021W, strain FUR4, hits give low values 0.946 | locus YBR023C, strain chs3, hits give low values 0.993 | locus YBR171W, strain sec66, hits give low values 1 | locus YBR229C, strain ROT2, hits give low values 1.01 | locus YBR231C, strain swc5, hits give low values 0.987 | locus YBR279W, strain paf1, hits give low values 0.991 | locus YCL011C, strain gbp2, hits give low values 1.02 | locus YCL016C, strain dcc1, hits give low values 0.968 | locus YCL029C, strain bik1, hits give low values 1 | locus YCL061C, strain MRC1, hits give low values 1.01 | locus YCL069W, strain vba3, hits give low values 1.01 | locus YCR088W, strain abp1, hits give low values 1.01 | locus YDL005C, strain med2, hits give low values 1 | locus YDL035C, strain GPR1, hits give low values 1.01 | locus YDL040C, strain nat1, hits give low values 0.988 | locus YDL074C, strain BRE1, hits give low values 1.12 | locus YDL101C, strain DUN1, hits give low values 1.01 | locus YDL134C, strain PPH21, hits give low values 1.01 | locus YDL185W, strain tfp1, hits give low values 1.01 | locus YDL192W, strain arf1, hits give low values 1.01 | locus YDR001C, strain nth1, hits give low values 1 | locus YDR069C, strain doa4, hits give low values 0.998 | locus YDR101C, strain arx1, hits give low values 0.992 | locus YDR137W, strain rgp1, hits give low values 1.01 | locus YDR150W, strain NUM1, hits give low values 1.02 | locus YDR159W, strain sac3, hits give low values 0.928 | locus YDR162C, strain NBP2, hits give low values 1.01 | locus YDR195W, strain ref2 0.954 | locus YDR297W, strain sur2, hits give low values 0.997 | locus YDR318W, strain mcm21, hits give low values 0.987 | locus YDR334W, strain swr1, hits give low values 0.997 | locus YDR335W, strain msn5, hits give low values 1.02 | locus YDR388W, hits give low values 0.997 | locus YDR392W, strain spt3, hits give low values 0.884 | locus YDR502C, strain sam2, hits give low values 0.999 | locus YEL003W, strain gim4, hits give low values 0.991 | locus YEL037C, strain rad23, hits give low values 1.02 | locus YEL061C, strain CIN8 (second series), hits give low values 1 | locus YEL061C, strain CIN8, hits give low values 1.01 | locus YER015W, strain faa2, hits give low values 0.991 | locus YER016W, strain bim1, hits give low values 0.975 | locus YER110C, hits give low values 0.998 | locus YER111C, strain swi4, hits give low values 0.999 | locus YER155C, strain BEM2 (second series), hits give low values 0.983 | locus YER155C, strain BEM2, hits give low values 0.966 | locus YER167W, strain BCK2, hits give low values 1.01 | locus YFR010W, strain ubp6, hits give low values 1.01 | locus YGL078C, strain dbp3, hits give low values 1 | locus YGL086W, strain mad1, hits give low values 0.997 | locus YGL167C, strain pmr1, hits give low values 0.988 | locus YGL173C, strain kem1, hits give low values 0.98 | locus YGL227W, strain vid30, hits give low values 1.01 | locus YGL240W, strain doc1, hits give low values 0.953 | locus YGL248W, strain PDE1, hits give low values 1.01 | locus YGL253W, strain hxk2, hits give low values 1.02 | locus YGR078C, strain PAC10, hits give low values 1.03 | locus YGR135W, strain pre9, hits give low values 0.996 | locus YGR229C, strain SMI1, hits give low values 1.02 | locus YGR252W, strain gcn5, hits give low values 0.97 | locus YHR013C, strain ard1, hits give low values 0.956 | locus YHR027C, strain rpn1, hits give low values 1 | locus YHR030C, strain SLT2, hits give low values 1.01 and 0.993 | locus YHR079C, strain IRE1 (second series), hits give low values 0.989 | locus YHR079C, strain IRE1, hits give low values 0.989 | locus YHR094C, strain hxt1, hits give low values 0.994 | locus YHR129C, strain ARP1, hits give low values 1.01 | locus YHR142W, strain chs7, hits give low values 1.02 | locus YHR200W, strain rpn10, hits give low values 0.995 | locus YIL066C, strain RNR3, hits give low values 1.02 | locus YIL073C, strain SPO22, hits give low values 1.05 | locus YIL125W, strain kgd1, hits give low values 0.998 | locus YIR030C, strain dcg1, hits give low values 1.01 | locus YJL092W, strain hpr5, hits give low values 1 | locus YJL095W, strain BCK1 (second series), hits give low values 1 | locus YJL095W, strain BCK1, hits give low values 1.01 and 0.992 | locus YJL115W, strain asf1, hits give low values 0.993 | locus YJL129C, strain trk1, hits give low values 1.01 | locus YJL134W, strain LCB3, hits give low values 1.01 | locus YJL154C, strain vps35, hits give low values 0.999 | locus YJL164C, strain tpk1, hits give low values 0.994 | locus YJL166W, strain qcr8, hits give low values 0.996 | locus YJL168C, strain set2, hits give low values 0.993 | locus YJL187C, strain SWE1 (second series), hits give low values 1.02 | locus YJL187C, strain SWE1, hits give low values 0.976 | locus YJR043C, strain POL32, hits give low values 0.997 | locus YJR066W, strain TOR1, hits give low values 0.947
